Laboratory results: PubChem BioAssay (NCI)
Compounds without any hit were thinned out: in the full panel of roughly 83,000, 20% have a hit.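 96-well plates, one dose, 48 hours. Percent growth reported; active if below 10.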 Values without a mark were called inactive. The source made the active and inactive calls.

Columns and labels:
Experiment in all cases: NCI-60 one-dose screen, 48 h (100 = growth as untreated, 0 = no growth, -100 = all killed)
Details in all cases: 10 µM unless noted
HCT-15 colon = system: HCT-15 colon
HT29 colon = system: HT29 colon
SNB-75 CNS = system: SNB-75 CNS
SNB-19 CNS = system: SNB-19 CNS
U251 CNS = system: U251 CNS
PC-3 prostate = system: PC-3 prostate
SK-MEL-5 melanoma = system: SK-MEL-5 melanoma
UACC-62 melanoma = system: UACC-62 melanoma
LOX IMVI melanoma = system: LOX IMVI melanoma
SK-MEL-28 melanoma = system: SK-MEL-28 melanoma
SK-MEL-2 melanoma = system: SK-MEL-2 melanoma
EKVX NSCLC = system: EKVX NSCLC
SN12C renal = system: SN12C renal
UO-31 renal = system: UO-31 renal
TK-10 renal = system: TK-10 renal
ACHN renal = system: ACHN renal
CAKI-1 renal = system: CAKI-1 renal
A498 renal = system: A498 renal
CCRF-CEM leukemia = system: CCRF-CEM leukemia
MOLT-4 leukemia = system: MOLT-4 leukemia

SMILES | growth (HCT-15 colon) | growth (HT29 colon) | growth (SNB-75 CNS) | growth (SNB-19 CNS) | growth (U251 CNS) | growth (PC-3 prostate) | growth (SK-MEL-5 melanoma) | growth (UACC-62 melanoma) | growth (LOX IMVI melanoma) | growth (SK-MEL-28 melanoma) | growth (SK-MEL-2 melanoma) | growth (EKVX NSCLC) | growth (SN12C renal) | growth (UO-31 renal) | growth (TK-10 renal) | growth (ACHN renal) | growth (CAKI-1 renal) | growth (A498 renal) | growth (CCRF-CEM leukemia) | growth (MOLT-4 leukemia)
COC(=O)/C=C1/SC(=NCc2ccccc2)N(CCc2c[nH]c3ccccc23)C1=O | 58.5% | 68.1% | 104% | 87.2% | 78.5% | 72.9% | 87.6% | 71.7% | 70.6% | 86.5% | 85.8% | 88.1% | 85.4% | 73% | 129% | 99.5% | 102% | 88.1% | 30.3% | 3.29% (active)
Cc1c(C(C)(C)O)cn2ncnc(Oc3ccc(NC(=O)Nc4ccc(Cl)c(C(F)(F)F)c4)c(F)c3)c12 | 55.5% | 61.1% | 36.5% | 53.2% | 47% | 39.2% | 61.4% | 72% | 59.7% | 71.3% | 94.7% | 56.3% | 57.6% | 69.9% | 85.1% | 39.5% | 47.9% | 29.5% | 29.2% | 32.2%
COc1ccc(/C=C2\c3cc(OC)c(OC)c(OC)c3CC[C@@H]2O)cc1F | 20.7% | 11.9% | 14.5% | 42.4% | 20.1% | 23.1% | 23.8% | 34.2% | 37.3% | 70.1% | 41.6% | 44.1% | 53.2% | 47.7% | 57.9% | 43% | 48.4% | 8.33% (active) | 12.8% | 21.5%
O=c1cc(-c2ccccc2)nc(SCc2nc3cc(Cl)c(Cl)cc3[nH]2)[nH]1 | 98% | 96.4% | 86% | 109% | 99.9% | 103% | 105% | 105% | 98% | 111% | 91.3% | 102% | 105% | 81.7% | 104% | 97.3% | 93.3% | 93.7% | 124% | 95.5%
C=CC(=O)Nc1cccc(Oc2nccc(Nc3nnc(-c4ccc(Br)cc4)s3)n2)c1 | 88.6% | 116% | 87.5% | 97% | 97.5% | 89.5% | 94.7% | 87.6% | 91.9% | 108% | 110% | 101% | 99.2% | 78.9% | 152% | 100% | 81.2% | 101% | 87.3% | 100%
CCCCCc1ccc(S(=O)(=O)Nc2ccc3nc(N)oc3c2)cc1 | 82.5% | 89.4% | 40.7% | 66.3% | 71.5% | 57.2% | 4.66% (active) | 43.7% | 36.3% | 74.7% | 101% | 33.2% | 58.8% | 35.8% | 84.6% | 60.3% | 51.1% | 32.6% | 51.8% | 37.1%
Clc1ccc(Nc2nnc(CNc3ccccc3)c3ccccc23)cc1 | 13.4% | 0.551% (active) | 19.6% | 25.9% | 9.66% (active) | 7.15% (active) | -69.1% (active) | 8.47% (active) | 12.1% | 14.9% | 8.63% (active) | 16.9% | 28.9% | 1.91% (active) | -0.692% (active) | 7.07% (active) | 28.2% | 24.7% | 12.4% | -9.21% (active)
CCOc1ncc([N+](=O)[O-])c(OCC)n1 | 104% | 121% | 97% | 104% | 109% | 88.1% | 99.9% | 95.9% | 101% | 105% | 103% | 122% | 91.8% | 106% | 115% | 106% | 116% | 111% | 101% | 90.9%
C[C@H]1[C@H](C)CC[C@]2(C(=O)NCCNCCN)CC[C@]3(C)C(=CC[C@@H]4[C@@]5(C)CCC(=O)C(C)(C)[C@@H]5CC[C@]43C)[C@H]12 | 13.1% | 4.06% (active) | 65% | 71.6% | -28.6% (active) | 38.5% | 85.3% | 77.5% | -76.7% (active) | 81.5% | 91.4% | 79.4% | 68.2% | 60.3% | 74% | 77.1% | 61.5% | 75% | -11.7% (active) | -9.76% (active)
Cc1c2ccccc2nc2cc3c(cc12)[C@H]1CC[C@]2(C)C(=O)CC[C@H]2[C@@H]1CC3 | 90.3% | 99.9% | 66.4% | 84.9% | 92% | 80.6% | 88.8% | 88.1% | 97.8% | 111% | 103% | 91.5% | 95.4% | 74% | 111% | 95% | 73.7% | 104% | 97.4% | 80.8%
COc1ccc(-c2cc(-c3cn(-c4cccc(Cl)c4)nc3-c3ccc(OC)cc3)on2)cc1 | 91.2% | 93.6% | 99.2% | 92.7% | 90.2% | 86.5% | 98% | 94% | 102% | 105% | 86.8% | 98.8% | 89% | 77.3% | -45.1% (active) | 101% | 93.5% | 78.6% | 88.1% | 77%
CN(C)CCCn1c2c(c3ccncc3c1=O)C(=O)c1ccccc1-2 | 2.9% (active) | 2.14% (active) | 21% | 1.91% (active) | 0.267% (active) | -18.5% (active) | -94.3% (active) | -56.7% (active) | -42.3% (active) | -43.1% (active) | -4.66% (active) | 82.7% | 6.53% (active) | -37.4% (active) | 12.8% | -38.4% (active) | 10.8% | 58% | 1.34% (active) | -15% (active)
O=C(CCCCCCCC(=O)N1CCCCC1)N1CCCCC1 | 96.8% | 106% | 78.8% | 105% | 102% | 95.3% | 97.1% | 91% | 88.1% | 102% | 103% | 100% | 99.4% | 71.4% | 97.3% | 97.8% | 89.4% | 94.2% | 116% | 126%
CC1=C2[C@@H](CC1)[C@]1(C)O[C@@](C3CCNCC3)(C[C@H]1OC(=O)CO)[C@H]2OC(=O)/C=C/c1ccccc1 | 93.4% | 43.2% | 68.9% | 90.6% | 44.3% | 66.6% | 94.8% | 93.3% | 87.1% | 94.1% | 106% | 91.8% | 53.1% | 60.1% | 97.3% | 47% | 49.1% | 9.48% (active) | 78.9% | 78.1%
NCCCNc1nc2ccccc2c2c(=O)c3cc(Cl)ccc3sc12 | -76.9% (active) | -45.4% (active) | 47.9% | 22.8% | -95.1% (active) | -18.9% (active) | 46.9% | -6.22% (active) | -90.5% (active) | -30% (active) | 41% | 57.4% | -66.5% (active) | -71.7% (active) | 24.3% | -37.2% (active) | 22.1% | 70.2% | -28.5% (active) | -61.8% (active)
